Test results from PubChem BioAssay (Tox21).
Results filed as inconclusive are left out. Calls of active or inactive are those of the source. Unless noted, the call rests on the fitted dose curve.

Tests used:
[1] = target: Androgen receptor (Homo sapiens) (UniProt P10275); experiment: qHTS assay to identify small molecule agonists of the androgen receptor (AR) signaling pathway in the presence of an antagonist (AID 1259381); further: nearly all actives have a fitted effect of over 15% in size; further: potency means the concentration at half of the fitted maximal effect
Method in brief: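 Agonist-mode confirmation screen: human MDA-kb2 cells stably expressing luciferase under an MMTV promoter bearing AR and GR response elements, co-treated with 3.0uM nilutamide (final). Luminescence measured after 16hr compound incubation.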

[2] = qHTS assay to identify small molecule antagonists of the estrogen receptor beta (ER-beta) signaling pathway - cell viability counter screen (AID 1259382; active means well fitted curve in the direction sought with a large enough effect in the repeat runs; an effect the other way counts as inactive or inconclusive; further: nearly all actives have a fitted effect of over 55% in size; further: potency means the concentration at half of the fitted maximal effect)
Method in brief: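 Cytotoxicity counter screen multiplexed with the beta-lactamase antagonist assay: GripTite HEK293T ER-beta-bla cells were treated 16 hr with test chemicals in the presence of 1nM 17-beta-estradiol, and viability was measured by CellTiter-Glo.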

[3] = target: Estrogen receptor (Homo sapiens) (UniProt P03372); experiment: qHTS assay to identify small molecule agonists of the estrogen receptor alpha (ER-alpha) signaling pathway in the presence of an antagonist (AID 1259383); further: top concentration of the series differs between compounds; nearly all actives have a fitted effect of over 15% in size
Method in brief: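 Agonist-mode confirmation in the presence of the ER antagonist ICI-182,780 at 10.0nM final. Breast-derived VM7Luc4E2 reporter cells were exposed to compounds for 22hr, and ERE-driven luciferase was quantified by luminescence.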

[4] = qHTS assay to identify small molecule agonists or antagonists of the thyroid stimulating hormone receptor (TSHR) signaling pathway - wild type cell line counter screen (AID 1259384)
Method in brief: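 Wild-type HEK293 cells were plated 18 h at 37 C/5% CO2, pin-dosed with compound plus Ro20-1724 medium, held 30 min at room temperature, then given cAMP-d2 and anti-cAMP-cryptate; fluorescence was read after 1 h. Fifteen concentrations, triplicate.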

[5] = target: Thyrotropin receptor (Homo sapiens) (UniProt P16473); experiment: qHTS assay to identify small molecule antagonists of the thyroid stimulating hormone receptor (TSHR) signaling pathway (AID 1259385); further: nearly all actives have a fitted effect of over 20% in size; further: potency means the concentration at half of the fitted maximal effect
Method in brief: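 TSHR-HEK293 cells were plated and held 18 h at 37C/5% CO2, then given compound plus Ro20-1724 and stimulated with TSH at 1.5 ng/mL final. After 30 min at room temperature, cAMP was detected with cAMP-d2/anti-cAMP-cryptate (1 h) by fluorescence.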

[6] = qHTS assay to identify small molecule agonists of the estrogen receptor alpha (ER-alpha) signaling pathway in the presence of an antagonist - cell viability counter screen (AID 1259386; active means well fitted curve in the direction sought with a large enough effect in the repeat runs; an effect the other way counts as inactive or inconclusive;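 further: cells exposed to compounds for 22 h at 37 °C before the viability read; nearly all actives have a fitted effect of over 30% in size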; further: potency means the concentration at half of the fitted maximal effect)
Method in brief: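 Cytotoxicity was measured in parallel with the ERE-luciferase agonist screen, in the same wells. The cells were VM7Luc4E2, which endogenously express ER-alpha, and treatment was with compounds plus 10.0nM ICI-182,780 for 22hr.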

[7] = target: Progesterone receptor (Homo sapiens) (UniProt P06401); experiment: qHTS assay to identify small molecule agonists of the progesterone receptor (PR) signaling pathway (AID 1346784); further: nearly all actives have a fitted effect of over 30% in size
Method in brief: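 Beta-lactamase reporter read-out: after 16 hr compound treatment at 37C and a further 2 hr at room temperature with LiveBLAzer B/G FRET substrate, fluorescence was measured in PR-UAS-bla HEK 293T cells grown in 2% charcoal-stripped serum.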

[8] = target: Progesterone receptor (Homo sapiens) (UniProt P06401); experiment: qHTS assay to identify small molecule antagonists of the progesterone receptor (PR) signaling pathway (AID 1346795; active means well fitted inhibition curve with a large enough effect in the signal ratio in the repeat runs, not every such curve was filed as active; the % refers to the signal ratio; further: potency means the concentration at half of the fitted maximal effect)
Method in brief: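 Read-out is fluorescence from the LiveBLAzer B/G FRET substrate, cleaved by a UAS-controlled beta-lactamase in PR-UAS-bla HEK293T cells after 16 hr exposure to compound plus 1 nM promegestone (final), followed by 2 hr at room temperature.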

[9] = qHTS assay to identify small molecule agonists of the progesterone receptor (PR) signaling pathway - cell viability counter screen (AID 1346799); further: nearly all actives have a fitted effect of over 45% in size; further: potency means the concentration at half of the fitted maximal effect
Method in brief: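 Luminescence from CellTiter-Glo, added after the beta-lactamase FRET read in the same wells, gave cytotoxicity in PR-UAS-bla HEK293T cells treated with compounds for 16 hr at 37C.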

[10] = qHTS assay to identify small molecule antagonists of the progesterone receptor (PR) signaling pathway - cell viability counter screen (AID 1346798; active means well fitted curve in the direction sought with a large enough effect in the repeat runs; an effect the other way counts as inactive or inconclusive; further: nearly all actives have a fitted effect of over 50% in size; further: potency means the concentration at half of the fitted maximal effect)
Method in brief: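 HEK293T PR-UAS-bla, 2% charcoal-stripped FBS; 4 hr pre-plate; cpd + R5020, 16 h 37C; LiveBLAzer read first; then CellTiter-Glo 30 min RT, luminescence.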

Measured: Potency

Sequence of Androgen receptor (Homo sapiens) (P10275 whole entry, looked up): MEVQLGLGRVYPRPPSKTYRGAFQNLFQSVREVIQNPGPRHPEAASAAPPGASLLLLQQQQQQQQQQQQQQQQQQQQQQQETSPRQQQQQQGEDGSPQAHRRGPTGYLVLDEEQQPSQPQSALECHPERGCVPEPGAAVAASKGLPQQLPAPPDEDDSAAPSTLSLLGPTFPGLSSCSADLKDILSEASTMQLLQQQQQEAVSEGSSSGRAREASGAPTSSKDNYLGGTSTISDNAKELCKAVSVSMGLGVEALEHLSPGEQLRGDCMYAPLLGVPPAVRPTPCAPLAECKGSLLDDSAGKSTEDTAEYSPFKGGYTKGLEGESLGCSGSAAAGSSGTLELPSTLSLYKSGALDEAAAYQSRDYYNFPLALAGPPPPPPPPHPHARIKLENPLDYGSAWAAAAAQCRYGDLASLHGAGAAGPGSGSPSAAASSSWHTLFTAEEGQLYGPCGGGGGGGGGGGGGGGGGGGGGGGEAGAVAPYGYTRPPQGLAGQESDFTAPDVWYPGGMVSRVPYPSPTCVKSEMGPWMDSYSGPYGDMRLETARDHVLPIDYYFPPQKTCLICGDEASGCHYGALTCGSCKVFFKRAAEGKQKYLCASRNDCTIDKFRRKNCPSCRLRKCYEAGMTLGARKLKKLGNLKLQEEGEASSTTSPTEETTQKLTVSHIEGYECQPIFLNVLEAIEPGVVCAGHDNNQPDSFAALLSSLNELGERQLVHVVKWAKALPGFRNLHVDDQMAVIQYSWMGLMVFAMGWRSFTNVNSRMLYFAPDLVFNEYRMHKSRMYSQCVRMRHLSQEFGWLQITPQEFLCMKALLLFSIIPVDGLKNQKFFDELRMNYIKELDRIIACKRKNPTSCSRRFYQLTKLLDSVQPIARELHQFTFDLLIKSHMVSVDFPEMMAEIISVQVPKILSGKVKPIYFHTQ
Sequence of Progesterone receptor (Homo sapiens) (P06401 whole entry, looked up): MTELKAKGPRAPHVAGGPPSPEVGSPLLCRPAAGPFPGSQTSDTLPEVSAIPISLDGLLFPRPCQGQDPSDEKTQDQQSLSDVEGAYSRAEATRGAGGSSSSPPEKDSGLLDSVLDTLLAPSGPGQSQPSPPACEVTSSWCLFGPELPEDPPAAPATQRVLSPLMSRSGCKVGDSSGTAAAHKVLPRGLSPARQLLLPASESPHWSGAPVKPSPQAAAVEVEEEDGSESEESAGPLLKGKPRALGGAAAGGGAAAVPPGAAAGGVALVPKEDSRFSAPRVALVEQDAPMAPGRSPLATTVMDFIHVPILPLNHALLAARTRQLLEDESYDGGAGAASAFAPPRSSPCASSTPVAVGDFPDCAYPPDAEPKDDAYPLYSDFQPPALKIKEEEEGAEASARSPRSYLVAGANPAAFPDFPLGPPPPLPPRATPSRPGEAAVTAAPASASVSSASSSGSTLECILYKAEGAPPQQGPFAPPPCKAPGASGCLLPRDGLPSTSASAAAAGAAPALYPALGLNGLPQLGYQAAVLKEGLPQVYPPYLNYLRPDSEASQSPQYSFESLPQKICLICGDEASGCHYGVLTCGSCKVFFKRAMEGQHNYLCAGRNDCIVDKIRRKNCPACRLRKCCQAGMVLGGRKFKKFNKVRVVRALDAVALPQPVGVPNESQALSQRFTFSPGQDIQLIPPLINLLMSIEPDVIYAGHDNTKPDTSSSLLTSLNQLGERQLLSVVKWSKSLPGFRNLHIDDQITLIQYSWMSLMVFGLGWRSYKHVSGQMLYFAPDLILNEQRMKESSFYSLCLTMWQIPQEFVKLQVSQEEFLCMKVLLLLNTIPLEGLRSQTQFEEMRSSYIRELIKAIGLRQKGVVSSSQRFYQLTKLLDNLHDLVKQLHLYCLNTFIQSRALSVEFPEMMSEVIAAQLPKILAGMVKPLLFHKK
Sequence of Estrogen receptor (Homo sapiens) (P03372 whole entry, looked up): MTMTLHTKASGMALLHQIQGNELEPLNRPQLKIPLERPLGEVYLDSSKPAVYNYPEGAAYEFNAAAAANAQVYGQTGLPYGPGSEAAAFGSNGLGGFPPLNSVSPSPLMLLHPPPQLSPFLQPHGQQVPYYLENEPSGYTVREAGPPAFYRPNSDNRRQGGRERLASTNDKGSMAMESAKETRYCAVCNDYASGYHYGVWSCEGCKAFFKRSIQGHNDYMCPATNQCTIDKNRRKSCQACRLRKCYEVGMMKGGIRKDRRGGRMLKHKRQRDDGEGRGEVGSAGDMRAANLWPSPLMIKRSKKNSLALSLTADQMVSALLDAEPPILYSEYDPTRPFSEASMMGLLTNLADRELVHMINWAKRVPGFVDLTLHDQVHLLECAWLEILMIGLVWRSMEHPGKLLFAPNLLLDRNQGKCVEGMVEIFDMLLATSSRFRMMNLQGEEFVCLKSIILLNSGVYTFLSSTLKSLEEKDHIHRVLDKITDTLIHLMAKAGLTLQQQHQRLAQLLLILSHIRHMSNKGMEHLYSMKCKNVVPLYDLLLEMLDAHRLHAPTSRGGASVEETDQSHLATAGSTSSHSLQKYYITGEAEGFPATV
Sequence of Thyrotropin receptor (Homo sapiens) (P16473 whole entry, looked up): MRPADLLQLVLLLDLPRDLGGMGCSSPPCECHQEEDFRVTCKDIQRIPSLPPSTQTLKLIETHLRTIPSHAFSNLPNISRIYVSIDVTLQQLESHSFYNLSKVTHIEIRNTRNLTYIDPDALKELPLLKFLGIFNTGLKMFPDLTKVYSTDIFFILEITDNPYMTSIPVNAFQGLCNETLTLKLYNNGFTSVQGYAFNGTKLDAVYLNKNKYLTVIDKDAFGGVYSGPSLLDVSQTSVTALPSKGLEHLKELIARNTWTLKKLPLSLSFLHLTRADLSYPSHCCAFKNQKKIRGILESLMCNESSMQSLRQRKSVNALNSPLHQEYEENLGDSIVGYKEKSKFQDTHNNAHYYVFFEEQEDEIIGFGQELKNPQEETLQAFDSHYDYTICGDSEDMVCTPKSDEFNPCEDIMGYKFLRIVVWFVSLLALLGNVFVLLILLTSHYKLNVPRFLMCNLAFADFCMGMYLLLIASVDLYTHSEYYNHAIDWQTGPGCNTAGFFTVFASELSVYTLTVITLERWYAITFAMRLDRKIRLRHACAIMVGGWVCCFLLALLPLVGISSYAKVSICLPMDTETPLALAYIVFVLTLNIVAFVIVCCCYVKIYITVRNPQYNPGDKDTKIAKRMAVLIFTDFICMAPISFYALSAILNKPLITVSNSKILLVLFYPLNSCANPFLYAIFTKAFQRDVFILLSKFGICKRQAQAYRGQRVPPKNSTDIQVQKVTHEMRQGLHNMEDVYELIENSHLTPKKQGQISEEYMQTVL

C=C1CC[C@H]2O[C@]2(C)CC[C@@H]2[C@@H]1CC2(C)C
not listed: [10]
inactive: all other assays above

CN1CCN(C)CC1
not listed: [9] | [10]
inactive: all other assays above

COCCC(=O)OC
not listed: [8] | [10]
inactive: all other assays above

C/C=C/C(=O)OCC(C)C
not listed: [8]
inactive: all other assays above

CN[C@H]1CC[C@@H](c2ccc(Cl)c(Cl)c2)c2ccc(S(N)(=O)=O)cc21
active: [2] 21.7 µM | [10] 48.6 µM | [9] 48.6 µM
inactive: [1] | [3] | [4] | [6]

Cc1ccc(N=Nc2c(O)ccc3ccccc23)c(C)c1
active: [1] 0.335 µM | [6] 7.5 µM
not listed: [8]
inactive: all other assays above

CCN(CC)c1ccc(C=O)cc1
active: [1] 34.4 µM
not listed: [5] | [8]
inactive: all other assays above

Brc1cc(Br)cc(Br)c1
not listed: [9] | [10]
inactive: all other assays above

CCCCCCCCCCCCCCCCC(C(=O)O)C(O)(CC(=O)O)C(=O)O (configuration not stated)
inactive: all assays above

O=C(c1ccccc1)c1ccc(Cl)cc1
not listed: [6]
inactive: all other assays above

N#CCCOCCC#N
not listed: [8]
inactive: all other assays above

CCN(CC)c1ccc(C=O)c(O)c1
active: [1] 43.3 µM
not listed: [8] | [10]
inactive: all other assays above

C=C1C(CCl)(CCl)C2(Cl)C(Cl)C(Cl)C1(Cl)C2(Cl)Cl (configuration not stated)
inactive: [1] | [4] | [5]

COC(=O)c1ccc([N+](=O)[O-])cc1
not listed: [3] | [7] | [8]
inactive: all other assays above

C=CCc1cc(S(=O)(=O)c2ccc(O)c(CC=C)c2)ccc1O
active: [8] 27.3 µM
not listed: [2] | [9] | [10]
inactive: all other assays above

Cc1c[nH]c(=O)[nH]c1=O
not listed: [1]
inactive: all other assays above

CC(C)(C)c1ccc(OC2CCCCC2O)cc1 (configuration not stated)
not listed: [2] | [6] | [8]
inactive: all other assays above

O=C(NCc1ncc(C(F)(F)F)cc1Cl)c1c(Cl)cccc1Cl
inactive: [1] | [3] | [4] | [7] | [9]
active: [8] 24.3 µM

CCc1cccc(C)c1N(C(=O)C(=O)O)C(C)COC (configuration not stated)
not listed: [1]
inactive: all other assays above

Nc1ccc(F)c([N+](=O)[O-])c1
not listed: [1] | [9]
inactive: all other assays above

CCCCCCCCCCCCCCCCCCNC(=O)OC1CCN(C(=O)OC[C@H](COC(=O)N(Cc2cccc[n+]2CC)C(=O)c2ccccc2OC)OC)CC1
active: [5] 29.8 µM | [6] 26.6 µM
inactive: [1] | [3] | [4]

O=c1cc[nH]cc1
not listed: [1]
inactive: all other assays above

Nc1ccc(Cl)c([N+](=O)[O-])c1
inactive: [1] | [6] | [7] | [9]
active: [8] 54.5 µM

O=C1OC2(c3ccccc31)c1ccc(O)c(Br)c1Oc1c2ccc(O)c1Br
inactive: [1] | [2] | [10]
active: [5] 48.6 µM | [6] 30.6 µM

CC/C=C\C/C=C\C/C=C\CCCCCCCC(=O)OC
not listed: [1] | [9] | [10]
inactive: all other assays above

CCCCCc1ccc(O)cc1
not listed: [2] | [8] | [10]
inactive: all other assays above

NCc1cccc(C2CCN(C(=O)c3ccc(C#Cc4ccccc4F)o3)CC2)c1
active: [2] 61.1 µM | [8] 68.6 µM | [10] 48.6 µM | [9] 61.1 µM
inactive: [1] | [3]
